Experimental data published in PubChem BioAssay AID614 (Sanford-Burnham Center for Chemical Genomics, 2007).
The campaign covered roughly 21,000 compounds. Fewer than 10 were called active.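 The calls were made as follows: active = inhibition above 50% at the 20 µM single-dose screen; inactive = the rest.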 Not all results are given here.

target: Alkaline phosphatase, tissue-nonspecific isozyme (Homo sapiens) (UniProt P05186); assay: human TNAP enzyme inhibitors, primary screen, biochemical, colorimetric, phosphate release readout (AID 614); conditions: purified TNAP, pNPP, malachite green phosphate absorbance; at 20 µM; active compounds read high
Sequence (P05186 whole entry, looked up): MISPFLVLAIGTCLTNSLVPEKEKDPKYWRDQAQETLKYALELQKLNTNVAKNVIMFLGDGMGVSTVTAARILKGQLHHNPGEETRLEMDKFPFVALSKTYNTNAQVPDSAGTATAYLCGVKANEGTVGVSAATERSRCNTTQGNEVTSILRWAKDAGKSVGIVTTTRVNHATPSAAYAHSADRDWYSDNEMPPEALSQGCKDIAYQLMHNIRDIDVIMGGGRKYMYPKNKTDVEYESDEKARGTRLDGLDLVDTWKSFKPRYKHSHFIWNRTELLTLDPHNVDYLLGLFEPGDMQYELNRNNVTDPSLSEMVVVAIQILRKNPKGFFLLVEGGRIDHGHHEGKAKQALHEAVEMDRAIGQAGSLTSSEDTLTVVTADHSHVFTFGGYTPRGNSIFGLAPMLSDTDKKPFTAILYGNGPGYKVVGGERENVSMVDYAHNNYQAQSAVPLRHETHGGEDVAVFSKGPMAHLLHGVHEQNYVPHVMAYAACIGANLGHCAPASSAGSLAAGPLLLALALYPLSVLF

inhibition, inactive:
CC(=O)Nc1cccc2c1[n+]([O-])c(C)c(C)[n+]2[O-] 2.9%
N#CCCN(CCC#N)c1nnc(-c2ccccc2)s1 0%
COc1ccc(Cn2cccc(NC(=O)Nc3ccc(C#N)cc3)c2=O)cc1 10.4%
CCOC(=O)CNC(=O)CSc1nnc(COc2ccc(Cl)cc2)n1CC 10.6%
CCc1nnc(NC(=O)c2nc3nccc(C)n3n2)s1 -4.2%
CNC(=O)c1cc2c(ccc3ccccc32)oc1=N 5.2%
CCN(c1ccccc1)S(=O)(=O)c1cccc(C(=O)O)c1 1.1%
CN(C)c1nc2n(c(=O)n1)CCO2 -3%
COc1ccccc1NC(=O)C1=C(C)NC2=C(C(=O)CCC2)C1c1ccc(C)o1 (centres undefined) -1.3%
C=CCc1cccc2cc(C(=O)N3CCN(C(=O)OCC)CC3)c(=O)oc12 5.5%
CC1Cc2ccccc2N1C(=O)CSc1nnc(-c2ccc(S(=O)(=O)N3CCCCC3)cc2)o1 (centres undefined) 12.2%
O=c1oc2c(CN3CCCCC3)c(O)ccc2c2c1CCCCC2 8.2%
CCn1c(SCC(=O)Nc2cc(C)c(Cl)cc2OC)nnc1-c1ccco1 10.5%
O=C(NC1CCCCC1)n1c(=O)oc2cc(S(=O)(=O)N3CCCCC3)ccc21 6.7%
Cn1c(SCC(=O)OC2CCCCC2)nnc1-c1ccc(S(=O)(=O)N2CCCC2)cc1 10.3%
O=C(NCc1cn2ccsc2n1)Nc1cccc(Cl)c1 0.5%
CCC1(C)N(O)C(C)(C)C(c2ccc(OC)cc2)=[N+]1[O-] (centres undefined) 8.5%
CCc1c(O)nc(SCC(=O)N2CCCCC2)n(-c2ccccc2C)c1=O 2.1%
Cc1ccc(C(C(=O)NCc2ccco2)N(CC2CCCO2)C(=O)Cn2nnc3ccccc32)cc1 (centres undefined) 8.3%
CC(C)=C(NC(=O)c1ccco1)C(=O)NCCc1nc2ccccc2[nH]1 9.6%
O=C(O)CCC(=O)N(Cc1ccco1)c1nc(-c2ccccc2)cs1 7.9%
COC(=O)COc1ccc(S(=O)(=O)Nc2ccc(NC(C)=O)cc2)cc1 11.9%
CCc1cccc(C)c1NC(=O)CSc1nnc(-c2ccco2)n1N 7.1%
C/C(O)=C\c1nc(=O)c2c(C)cc(C)nc2n1-c1ccccc1 10.5%
COc1ccccc1N1CCN(C(=O)c2ccc(S(=O)(=O)N3CCCCC3)cc2)CC1 11.7%
Cc1ccc(C(C)C)c(OCc2nnc(SCC(=O)Nc3nccs3)n2C)c1 -5.7%
NC(=O)C1CCN(C2OC(=O)c3ccccc32)CC1 (centres undefined) 0%
O=C(CSc1nnnn1-c1ccc2c(c1)CCC2)Nc1ccc2c(c1)OCCO2 -0.8%
O=C(CNCCO)NC12CC3CC(CC(C3)C1)C2 0%
Cc1nc(NC(CC(C)C)C(=O)O)c2nc(C)oc2n1 (centres undefined) -15%
O=C1c2oc3ccc(Br)cc3c(=O)c2C(c2cccc(F)c2)N1CCO (centres undefined) 10.1%
CC(C)C(=O)N1CCN(CCN=CC2=C(O)CC(c3ccco3)CC2=O)CC1 (centres undefined) 2.1%
CCOC(=O)c1c(NC(=O)CSc2nnc(C)c(=O)[nH]2)sc2c1CCC2 10.5%
COC(=O)C(NC(C)=O)(Nc1nc2c(s1)CCCC2)C(F)(F)F (centres undefined) 10.6%
CC1Cc2ccccc2N1C(=O)CSc1nc2ccccc2o1 (centres undefined) 14%
CCCn1c(SCC(N)=O)nnc1C(C)C 3.8%
COC(=O)CNC(=O)c1ccc2c(c1)S(=O)(=O)c1ccccc1C2=O 14.1%
O=C(Oc1ccccc1)c1ccc2nccnc2c1 8.8%
CC(Sc1nncs1)C(=O)NCc1ccc2c(c1)OCO2 (centres undefined) 18.9%
C=CCn1c(C2CC(=O)N(c3ccc(C)cc3)C2)nc2ccccc21 (centres undefined) 8.4%
c1ccc2c(CNn3cnnc3)cccc2c1 4%
O=c1cc(CSc2ccc(Cl)cc2)nc(N2CCOCC2)[nH]1 -11.8%
CCCc1nc2c3cnn(-c4cccc(Cl)c4)c3ncn2n1 -13.7%
Cn1c(=O)c2c(nc(OCc3cccnc3)n2Cc2ccccc2)n(C)c1=O 0%
O=C(CCCC(=O)N(CC(=O)NC1CCCC1)Cc1ccccc1Cl)Nc1ccccn1 10.7%
CC12C(=O)N(n3cnnc3)C(=O)C1C1C=CC2C1 (centres undefined) -18.4%
Cn1cnc2c1c(=O)n(Cc1c(Cl)cccc1Cl)c(=O)n2C 7.6%
COc1ccc(-n2c(C)nc3c(cnn3-c3ccccc3)c2=O)cc1 -8.2%
CC(=O)Nc1ccc(S(=O)(=O)N2CCCC2C(=O)O)cc1 (centres undefined) 10.8%
COCCn1nnnc1C(c1ccccc1Cl)N1CCN(c2ccccc2OC)CC1 (centres undefined) 8.5%
CC(Cc1cccs1)NC(=O)NC1CCCCC1 (centres undefined) 10%
CS(=O)(=O)N(CC(=O)N1CCN(c2cccc(Cl)c2)CC1)c1ccccc1 0%
O=C(CSc1nnc(-c2cccnc2)n1Cc1ccco1)c1ccc(Cl)cc1 8.1%
CCN1C(=O)/C(=C\N2CCN(c3ccccc3)CC2)SC1=S 10.1%
O=C(Nc1c(-c2ccccc2)nc2c(Br)cc(Br)cn12)c1ccco1 9.2%
Cc1ccc(C2(c3ccc(C)cc3)NC(=O)N(Cc3c(C)noc3C)C2=O)cc1 -2%
COC(=O)[C@H](C)NC(=O)Nc1ccc(OC(F)(F)F)cc1 4.2%
Cc1csc(NC(=O)CN2CCCCCC2)n1 14.8%
COc1ccc(-c2nc3n(c2Br)CCC3)cc1 0%
CCOC(=O)N1CCN(C(=O)C2CCN(S(C)(=O)=O)CC2)CC1 -0.3%
O=S(=O)(NCc1ccccn1)c1ccc(Br)s1 -2.3%
COCCNC(=O)CN(C(=O)CCC(=O)Nc1cc(C)on1)c1ccc(C)cc1C 14.4%
CN1CCN(S(=O)(=O)c2ccc(NC(=O)C3CCCO3)cc2)CC1 (centres undefined) 11.5%
C=CCNc1nc(C)nc(OC)n1 -2.9%
CCc1cc(=O)oc2cc(C)cc(OC(C)C(=O)O)c12 (centres undefined) 8.6%
O=S(=O)(O)c1nc2ccccc2n1Cc1ccc(Cl)cc1Cl 0%
CCNC(=O)CCc1nc(-c2ccc(C(C)(C)C)cc2)no1 2%
CC1(C)Oc2ccc(C(=O)N3CCOCC3)cc2N(CC(=O)Nc2ccccc2)C1=O -16.7%
COc1cccc(C2/C(=C(/O)c3ccc(F)cc3)C(=O)C(=O)N2CCN(C)C)c1 (centres undefined) 0.4%
Cc1cccc(N)c1SC1CCCCC1O (centres undefined) 9.2%
CC(C)(C)n1nnc(CCc2nnn(C(C)(C)C)n2)n1 0.3%
CCOC(=O)CSc1nnc(NC(=O)c2cccc(S(=O)(=O)N3CCCC3)c2)s1 9.6%
C=CCNc1nnc(C)c2ccccc12 15.4%
COCCNC(=O)C(C#N)c1nc2ccccc2nc1N1CCN(Cc2ccc3c(c2)OCO3)CC1 (centres undefined) 8.2%
CC1COC2C(O1)N(S(C)(=O)=O)CCN2S(C)(=O)=O (centres undefined) 3.4%
CCn1cc(C(=O)NCc2ccc(OC)cc2OC)c(=O)c2ccc(C)nc21 9.9%
Cc1cccc(NC(=O)c2ccccc2NC(=O)C(C)(C)C)n1 0.8%
Cc1cc(C)cc(NC(=O)N2CCC(NC(=O)c3ccc(F)cc3)CC2)c1 7.3%
CSc1nsc(SC)c1NC(=O)OC1CCCCC1 0%
COCc1nc2ccccc2n1Cc1ccccc1Br 1.7%
c1nnc2c3c4c(sc3ncn12)CCC4 9.7%
Cc1cc(Cl)c(S(=O)(=O)NCc2cccnc2)cc1OCC(N)=O 5.5%
O=C(O)c1ccc(NS(=O)(=O)c2cccc3nsnc23)cc1 11.8%
Cn1c(=O)[nH]c(=O)c2c1nc(Br)n2CCCCSc1nc2ccccc2o1 1.3%
CCOC(=O)c1sc(NC(=O)CSc2nnc(-c3ccco3)o2)c(C(=O)OCC)c1C 7.3%
Cc1nc(N2CCCC2C(=O)O)c2oc3ccccc3c2n1 (centres undefined) 10.7%
Cc1nc(NCCN)c(C#N)c2c1COC(C)(C)C2 5.7%
O=S(=O)(NCc1ccccn1)c1ccc(F)cc1 9.6%
CCN(CC)C(=O)CSc1nnc(-c2cnccn2)n1-c1ccc(C)cc1 2.9%
Cc1ccc(S(=O)(=O)Nc2ccccc2CNc2c(C)n(C)n(-c3ccccc3)c2=O)cc1 12.4%
CCC1CCCCN1C(=O)Nc1cccc(NC(=O)N2CCCCC2CC)c1 (centres undefined) 6.5%
Cc1ccc2nc(-c3ccccc3)cc(C(=O)O)c2c1 2.9%
COc1ccc(Cl)cc1NC(=O)C1CC(=O)N(c2ccc(F)cc2)C1 (centres undefined) 4.2%
CCOC(=O)Cn1c(SC)nc2sc3c(c2c1=O)CC(C)(C)OC3 11.5%
CCOC(=O)CCc1c(C)c2ccc(OCc3nn[nH]n3)c(C)c2oc1=O -5.8%
Cc1noc(C)c1CSc1nnc2ccc3ccccc3n12 12.2%
COc1ccc(CCn2c(-c3ccco3)nc3nc4ccccc4nc32)cc1OC 1.5%
Cc1cccc2cc(CN(Cc3ccc4c(c3)OCO4)Cc3nnnn3C3CCCC3)c(=O)[nH]c12 15%
COc1cc(C(=O)N(Cc2ccc(N(C)C)cc2)C2CCS(=O)(=O)C2)cc(OC)c1OC (centres undefined) 8%
